Measurements reported in the supplement of paper PMC13380429.

System: Vero E6 infected with SARS-CoV-2
Experiment: inhibition of SARS-CoV-2 cytopathic effect; higher = more antiviral protection, active = above 15
Settings: 1 nM; 48 h

| Structure (SMILES) | inhibition of SARS-CoV-2 cytopathic effect |
| --- | --- |
| CCC(=O)O[C@@H]1CC(=O)O[C@H](C)C/C=C/C=C/[C@H](OC(C)=O)[C@H](C)C[C@H](CC=O)[C@H](O[C@@H]2O[C@H](C)[C@@H](O[C@H]3C[C@@](C)(OC(C)=O)[C@@H](OC(=O)CC)[C@H](C)O3)[C@H](N(C)C)[C@H]2O)[C@H]1OC [miocamycin] | 2.92% (inactive) |
| Cc1ccsc1C(=CCCN1CCC[C@@H](C(=O)O)C1)c1sccc1C [tiagabine] | 1.59% (inactive) |
| Clc1ccccc1C(c1ccccc1)(c1ccccc1)n1cccn1 | 2.55% (inactive) |
| CCCCN1CCC(CNC(=O)c2c3n(c4ccccc24)CCCO3)CC1 [piboserod] | -0.67% (inactive) |
| Cn1cc(C2=C(c3cn(CCCSC(=N)N)c4ccccc34)C(=O)NC2=O)c2ccccc21 [bisindolylmaleimide-IX] | -1.28% (inactive) |
| CCCN(CCc1cccs1)[C@H]1CCc2c(O)cccc2C1 [rotigotine] | 0.32% (inactive) |
| CC(=O)N[C@@H](Cc1c[nH]c2ccccc12)C(=O)OCc1cc(C(F)(F)F)cc(C(F)(F)F)c1 | 0.3% (inactive) |
| CCOc1ccccc1C(N)=O [ethenzamide] | 5.35% (inactive) |
| OCCN1CCN(CCCN2c3ccccc3C=Cc3ccccc32)CC1 [opipramol] | 2.92% (inactive) |
| C[C@H](Oc1cc(-c2cnn(C3CCNCC3)c2)cnc1N)c1c(Cl)ccc(F)c1Cl [crizotinib-(S)] | 0.35% (inactive) |
| CCC(=O)O[C@]1(C(=O)CO)CC[C@H]2[C@@H]3CCC4=CC(=O)CC[C@]4(C)[C@H]3CC[C@@]21C | 0.99% (inactive) |
| Cc1cccc(-c2n[nH]cc2-c2ccc3ncccc3n2)n1 [repsox] | -0.69% (inactive) |
| O=C(Cc1ccc(-c2ccc(OCCN3CCOCC3)cc2)cn1)NCc1ccccc1 | -1.67% (inactive) |
| Nc1ncnc2nc(-c3ccc(N4CCOCC4)nc3)cc(-c3cccc(Br)c3)c12 | -0.77% (inactive) |
| Cc1nc(C)c(C)nc1C [chuanxiongzine] | 2.81% (inactive) |
| O=C(CCCN1CC=C(n2c(=O)[nH]c3ccccc32)CC1)c1ccc(F)cc1 [droperidol] | -0.89% (inactive) |
| CC1(C)CC[C@]2(NC(=O)C(C)(F)F)CC[C@]3(C)[C@H](C(=O)C=C4[C@@]5(C)C=C(C#N)C(=O)C(C)(C)[C@@H]5CC[C@]43C)[C@@H]2C1 [Omaveloxolone (RTA-408)] | 4.28% (inactive) |

| Structure (SMILES) | inhibition of SARS-CoV-2 cytopathic effect |
| --- | --- |
| N[C@H](C(=O)O)c1ccc(O)cc1 [oxfenicine] | 2.15% (inactive) |
| CCS(=O)(=O)N1CCC[C@@H]2CN3CCc4cc(OC)ccc4[C@@H]3C[C@@H]21 | -0.74% (inactive) |
| O=C(Nc1cc(C(F)(F)F)cc(C(F)(F)F)c1)Nc1c(Br)cc(Br)cc1-c1nnn[nH]1 | 1.22% (inactive) |
| CC(NC(=O)c1ccccc1/N=C/c1c(O)ccc2ccccc12)c1ccccc1 (stereo not drawn) [sirtinol] | 3.41% (inactive) |
| Cc1ccc(Cl)c(Nc2ccccc2C(=O)O)c1Cl [meclofenamic-acid] | -0.6% (inactive) |
| COc1cc(-c2cc(-c3cccc(O)c3)cnc2N)cc(OC)c1OC | -0.86% (inactive) |
| Brc1c(Br)c(Br)c2[nH]nnc2c1Br [4,5,6,7-tetrabromobenzotriazole] | 1.42% (inactive) |
| C=C(C)CN1CC[C@]23c4c5ccc(O)c4O[C@H]2c2[nH]c4ccccc4c2C[C@@]3(O)C1C5 | 1.25% (inactive) |
| O=C(Nc1ccccc1F)N[C@H]1N=C(c2ccccc2)c2ccccc2NC1=O | 0.66% (inactive) |
| O=C(O)[C@@H]1C[C@@H](C2CCCCC2)CN1C(=O)CP(=O)(O)CCCCc1ccccc1 [fosinoprilat] | -0.23% (inactive) |
| Nc1nc2ccc(OC(F)(F)F)cc2s1 [riluzole] | -0.39% (inactive) |
| C[C@H](N)C(=O)N[C@@]1(C(=O)O)C[C@@H](Sc2nnc[nH]2)[C@H]2[C@H](C(=O)O)[C@H]21 | -2.66% (inactive) |
| O=C/C=C/c1ccccc1 [cinnamaldehyde] | 1.16% (inactive) |
| NS(=O)(=O)c1cc2c(cc1Cl)N=C(CSCc1ccccc1)NS2(=O)=O [benzthiazide] | 3.18% (inactive) |
| CN1CCN(C2=Cc3ccccc3Oc3ccc(Cl)cc32)CC1 | 1.06% (inactive) |
| CCCCC(CC)CCC(CC(C)C)OS(=O)(=O)O (stereo not drawn) [sodium-tetradecyl-sulfate] | 3.58% (inactive) |
